The panel holds about 79,000 compounds, 15% with a hit somewhere; the sample as a whole holds those more often. Active and inactive are the calls of the source. Rule as the data show it: active = growth inhibition above about 70%; inactive = the rest.
Legend:
[1] = NCI Yeast Anticancer Drug Screen. Data for the rad52 strain (AID 147);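 also: 0% = growth of vehicle-treated control cultures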; conditions: S. cerevisiae rad52 mutant growth inhibition, active compounds read high
In short: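 Screen used a yeast mutant impaired in DNA repair. After compound exposure, growth was measured. Values reflect inhibition compared with vehicle-treated cells.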

[2] = NCI Yeast Anticancer Drug Screen. Data for the wt1 strain (AID 149);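 also: 0% = growth of vehicle-treated wt1 cultures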; conditions: S. cerevisiae wt1 strain (SPY 50644) growth inhibition, active compounds read high
In short: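 Yeast wt1 strain exposed to compounds; growth inhibition measured relative to vehicle-treated controls.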

[3] = NCI Yeast Anticancer Drug Screen. Data for the rad50EPP+ strain (AID 151);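 also: 0% = growth of vehicle-treated control cultures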; conditions: S. cerevisiae rad50 mutant strain, active compounds read high
In short: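 Exposing the rad50EPP+ strain to each compound, growth was compared with vehicle-only cultures to give inhibition.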

[4] = NCI Yeast Anticancer Drug Screen. Data for the mgt1 strain (AID 153); conditions: S. cerevisiae mgt1 mutant growth inhibition, active compounds read high
In short: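 Genetically defined yeast (mgt1) treated with compound; inhibition of growth expressed against vehicle-treated controls.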

[5] = NCI Yeast Anticancer Drug Screen. Data for the rad50 strain (AID 155);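 also: 0% = growth of vehicle-only cultures of the same strain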; conditions: S. cerevisiae rad50 strain growth inhibition, active compounds read high
In short: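 Yeast carrying a defined DNA repair defect were exposed to test compounds, and growth was compared with vehicle-treated controls to give percent inhibition.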

[6] = NCI Yeast Anticancer Drug Screen. Data for the mec2-1 strain (AID 157); conditions: S. cerevisiae mec2-1 strain, active compounds read high
In short: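 Readout is yeast growth inhibition, normalised to vehicle-treated controls, in the mec2-1 strain exposed to compound.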

[7] = NCI Yeast Anticancer Drug Screen. Data for the rad14 strain (AID 159);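 also: 0% = growth of vehicle-treated control cultures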; conditions: S. cerevisiae rad14 strain growth inhibition, active compounds read high
In short: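 Yeast cells carrying a defined DNA-repair defect were exposed to compounds, and growth inhibition was calculated relative to vehicle-treated control cultures.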

[8] = NCI Yeast Anticancer Drug Screen. Data for the sgs1 mgt1 strain (AID 161);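 also: 0% = growth of cultures given vehicle only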; conditions: S. cerevisiae sgs1 mgt1 strain, active compounds read high
In short: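 Yeast cells carrying a defined DNA-repair defect were exposed to test compounds. Growth inhibition was measured relative to vehicle-treated controls.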

[9] = NCI Yeast Anticancer Drug Screen. Data for the CLN2oe strain (AID 163);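 also: 0% = growth of vehicle-only control cultures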; conditions: S. cerevisiae CLN2oe strain, active compounds read high
In short: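 Values reflect how much compound exposure reduced yeast growth, referenced to vehicle-exposed cells. Assay organism is a strain with a defined genetic change affecting cell-cycle control.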

[10] = NCI Yeast Anticancer Drug Screen. Data for the cln2 rad14 strain (AID 165);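 also: 0% = growth equal to vehicle treated cultures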; conditions: S. cerevisiae cln2 rad14 strain, active compounds read high
In short: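 Relative to vehicle controls, growth inhibition of compound-treated cln2 rad14 yeast was recorded.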

[11] = NCI Yeast Anticancer Drug Screen. Data for the bub3 strain (AID 167); conditions: S. cerevisiae bub3 mutant strain, active compounds read high
In short: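 Compounds were applied to a genetically altered yeast strain carrying a cell-cycle control defect. Growth inhibition was scored against vehicle-treated controls.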

[12] = NCI Yeast Anticancer Drug Screen. Data for the wt2 strain (AID 169);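 also: 0% = growth of vehicle-treated yeast cultures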; conditions: S. cerevisiae wt2 strain growth inhibition, active compounds read high
In short: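 Values express reduction in yeast growth under compound treatment, referenced to vehicle-treated cells.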

[13] = NCI Yeast Anticancer Drug Screen. Data for the mlh1 strain (AID 171);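 also: 0% = growth of vehicle-treated control cultures of the same strain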; conditions: S. cerevisiae mlh1 strain growth inhibition, active compounds read high
In short: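 Steps: expose the defined-mutant yeast strain to compound; expose a parallel culture to vehicle; measure growth; express compound effect as inhibition relative to the vehicle culture.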

[14] = NCI Yeast Anticancer Drug Screen. Data for the sgs1 strain (AID 173);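 also: 0% = growth of vehicle-only control cultures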; conditions: S. cerevisiae sgs1 mutant, active compounds read high
In short: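 Treat defined-mutant yeast with compound; measure growth; calculate inhibition relative to vehicle-treated cells.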

[15] = NCI Yeast Anticancer Drug Screen. Data for the mlh1 rad18 strain (AID 175); conditions: S. cerevisiae mlh1 rad18 strain growth inhibition, active compounds read high
In short: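 Test agents were incubated with a yeast strain of defined genotype (DNA damage repair defect). Inhibition of growth was derived by comparison with vehicle-exposed cultures.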

[16] = NCI Yeast Anticancer Drug Screen. Data for the rad18 strain (AID 177); conditions: S. cerevisiae rad18 mutant growth inhibition, active compounds read high
In short: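 A genetically defined yeast mutant impaired in DNA damage repair was treated with test compounds, then its growth was measured against cultures receiving vehicle alone.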

[17] = at 5.0 µM (retest, dose inferred, filed as 0.5)
[18] = at 50.0 µM (retest, dose inferred, filed as 5.0)

Measured: growth inhibition

Cc1ccc(S(=O)(=O)NC(=O)C2C(=O)CC3(CCCCC3)CC2=O)cc1
active: [2]; at 100.0 µM 83% | [4]; at 33.0 µM 80% | [4]; at 100.0 µM 85% | [6]; at 33.0 µM 79% | [6]; at 100.0 µM 83% | [7]; at 33.0 µM 82% | [7]; at 100.0 µM 86% | [9]; at 33.0 µM 77% | [9]; at 100.0 µM 84% | [11]; at 33.0 µM 72% | [11]; at 100.0 µM 74% | [12]; at 33.0 µM 84% | [12]; at 100.0 µM 83% | [13]; at 33.0 µM 82% | [13]; at 100.0 µM 88% | [14]; at 100.0 µM 79% | [15]; [18] 71%
inactive: [1]; at 1.2 µM -22% | [1]; at 3.7 µM -37% | [1]; at 11.0 µM -34% | [1]; at 33.0 µM 7% | [1]; at 100.0 µM 36% | [2]; at 1.2 µM -22% | [2]; at 3.7 µM -16% | [2]; at 11.0 µM -20% | [2]; at 33.0 µM 67% | [3]; at 1.2 µM -3% | [3]; at 3.7 µM -21% | [3]; at 11.0 µM -18% | [3]; at 33.0 µM -12% | [3]; at 100.0 µM -21% | [4]; at 1.2 µM -24% | [4]; at 3.7 µM -16% | [4]; at 11.0 µM -13% | [5]; at 1.2 µM -12% | [5]; at 3.7 µM -6% | [5]; [17] 10% | [5]; at 11.0 µM -23% | [5]; at 33.0 µM 5% | [5]; [18] 25% | [5]; at 50.0 µM -9.4% | [5]; at 100.0 µM 35% | [6]; at 1.2 µM -25% | [6]; at 3.7 µM -30% | [6]; [17] 12% | [6]; at 11.0 µM 20% | [6]; [18] 26% | [6]; at 50.0 µM 30.1% | [7]; at 1.2 µM -29% | [7]; at 3.7 µM -44% | [7]; at 11.0 µM 3% | [8]; [17] 11% | [8]; [18] 21% | [8]; at 50.0 µM -16.6% | [9]; at 1.2 µM -12% | [9]; at 3.7 µM 1% | [9]; at 11.0 µM 4% | [10]; [17] 5% | [10]; [18] -1% | [10]; at 50.0 µM -8.9% | [11]; at 1.2 µM -5% | [11]; at 3.7 µM 23% | [11]; [17] 20% | [11]; at 11.0 µM 5% | [11]; [18] 16% | [11]; at 50.0 µM -17.9% | [12]; at 1.2 µM -39% | [12]; at 3.7 µM -28% | [12]; at 11.0 µM 20% | [13]; at 1.2 µM -2% | [13]; at 3.7 µM -11% | [13]; at 11.0 µM 13% | [14]; at 1.2 µM -12% | [14]; at 3.7 µM -8% | [14]; at 11.0 µM 4% | [14]; at 33.0 µM 68% | [15]; [17] 42% | [15]; at 50.0 µM -61.4% | [16]; at 1.2 µM -15% | [16]; at 3.7 µM -2% | [16]; at 11.0 µM -16% | [16]; at 33.0 µM 14% | [16]; at 100.0 µM 48%

COc1ccc(-c2cc(-c3cc(C)cc(Cl)c3O)nc3[nH]c(=S)[nH]c(=S)c23)cc1
active: [1]; at 100.0 µM 72% | [4]; at 100.0 µM 94% | [5]; [18] 96% | [5]; at 50.0 µM 75.1% | [6]; at 50.0 µM 82.6% | [7]; at 100.0 µM 89% | [8]; at 50.0 µM 84.8% | [9]; at 100.0 µM 87% | [10]; [18] 76% | [11]; at 50.0 µM 70.5% | [12]; at 100.0 µM 87% | [13]; at 100.0 µM 87% | [14]; at 100.0 µM 93% | [15]; [18] 86% | [15]; at 50.0 µM 87.1%
inactive: [1]; at 1.2 µM 1% | [1]; at 3.7 µM 4% | [1]; at 11.0 µM 6% | [1]; at 33.0 µM 15% | [2]; at 1.2 µM 0% | [2]; at 3.7 µM -1% | [2]; at 11.0 µM 0% | [2]; at 33.0 µM 1% | [2]; at 100.0 µM 35% | [3]; at 1.2 µM 3% | [3]; at 3.7 µM -5% | [3]; at 11.0 µM -14% | [3]; at 33.0 µM -15% | [3]; at 100.0 µM -15% | [4]; at 1.2 µM -1% | [4]; at 3.7 µM -2% | [4]; at 11.0 µM -3% | [4]; at 33.0 µM 25% | [5]; at 1.2 µM 3% | [5]; at 3.7 µM 5% | [5]; [17] -32% | [5]; at 11.0 µM 6% | [5]; at 33.0 µM 11% | [5]; at 100.0 µM 57% | [6]; at 1.2 µM 0% | [6]; at 3.7 µM 0% | [6]; [17] 2% | [6]; at 11.0 µM -2% | [6]; at 33.0 µM 2% | [6]; [18] 62% | [6]; at 100.0 µM 57% | [7]; at 1.2 µM 1% | [7]; at 3.7 µM 4% | [7]; at 11.0 µM 9% | [7]; at 33.0 µM 17% | [8]; [17] -13% | [8]; [18] 68% | [9]; at 1.2 µM -2% | [9]; at 3.7 µM -2% | [9]; at 11.0 µM -3% | [9]; at 33.0 µM -5% | [10]; [17] 44% | [10]; at 50.0 µM 65.5% | [11]; at 1.2 µM 2% | [11]; at 3.7 µM 4% | [11]; [17] -20% | [11]; at 11.0 µM 0% | [11]; at 33.0 µM 1% | [11]; [18] 63% | [11]; at 100.0 µM 58% | [12]; at 1.2 µM 0% | [12]; at 3.7 µM -4% | [12]; at 11.0 µM -4% | [12]; at 33.0 µM 6% | [13]; at 1.2 µM -1% | [13]; at 3.7 µM -2% | [13]; at 11.0 µM 0% | [13]; at 33.0 µM 10% | [14]; at 1.2 µM 1% | [14]; at 3.7 µM -2% | [14]; at 11.0 µM -1% | [14]; at 33.0 µM 16% | [15]; [17] -31% | [16]; at 1.2 µM 0% | [16]; at 3.7 µM -2% | [16]; at 11.0 µM -16% | [16]; at 33.0 µM 8% | [16]; at 100.0 µM 61%

Reference: PubChem BioAssay (NCI)
